Values joined by “and” are separate entries in the source; they are usually repeats but may differ in a detail not shown here. Identical values can stand only once. Results filed as inconclusive are left out. Active and inactive are the calls of the source. Calls come from the whole dose curve; as a rule, active = well fitted inhibition curve with a large enough effect; inconclusive = small, poorly fitted or top-dose-only effect; inactive = flat fitted curve, though single readings scatter.
Molecular target: RecQ-like DNA helicase BLM (Homo sapiens) (UniProt P54132)
Experiment: qHTS for Inhibitors of Bloom's syndrome helicase (BLM): Helicase ATPase Orthogonal Confirmatory Assay for SAR
Conditions: purified BLM helicase ATPase activity assay; series mostly up to 57.1 µM; activity change, negative = inhibition: at the top concentration
Excerpt: Human RecQ DNA helicases participate in maintenance of genome stability and DNA repair. While other types of helicases have been explored as targets for drug development, members of the RecQ family have remained less well characterized. Mutations of the Bloom helicase gene have been associated with the rare human genetic disease called Bloom syndrome. […] Moreover, identified inhibitors can be used in cells and animal models to examine the consequences of inhibition on the survival of cancer cells where it has been shown that BLM plays an important role.
A fluorescence-based, biochemical assay in 1536 well format was developed to evaluate inhibition of BLM DNA unwinding activity. This assay was used to screen the MLPCN library. The resulting compounds were subjected to orthogonal and secondary biochemical assays to triage the initial hits, to classify compounds based on mode of action and to derive structure activity relationships (SARs) of candidate effectors. The data herein is the result of the Helicase ATPase orthogonal confirmatory assay. This luminescence assay employs a purified BLM enzyme and a single stranded BLM oligo substrate ([…]). For this assay increase in luminescence signal is greater than or equal to 700 RLU. Inhibition is the desired outcome for this assay.
NIH Chemical Genomics Center [NCGC]
NIH Molecular Libraries Probe Centers Network [MLPCN]
Assay Submitter (PI): Opher Gileadi, Structural Genomics Consortium, University of Oxford, UK
Three microliter of reaction buffer (25mM Tris-HCl pH 8.0, 50mM NaCl, 2mM MgCl2, 1mM DTT, and 0.01% Tween- 20, and 2nM BLM enzyme) was dispensed into a 1536-well assay plates (Greiner, solid white medium-binding) via Aurora Discovery BioRAPTR Flying Reagent Dispenser (FRD). Compounds (23nl each in columns 5-48) and control (23nl each in column 2 as dose-response) were transferred via a Kalypsys pintool equipped with a 1536-pin array. The plates were incubated for 15 min at room temperature followed by addition of 1 ul of substrates (200nM single-stranded oligonucleotide and 100uM ATP, final concentrations) to start the reaction. After 15 min., the reaction was terminated by the addition of 2.5ul of ADP-Glo Reagent I (Promega) to each well and incubation at room temperature for 30 min. Next, 5ul of ADP-Glo Reagent II (Promega) was added to each well. After 30 min at room temperature, the luminescence signal was detected using the ViewLux CCD imager. The data was normalized against no-inhibitor and no-enzyme controls and the resulting percent inhibition data were fitted to a sigmoidal dose response using a four-parameter Hill equation.

RecQ-like DNA helicase BLM (Homo sapiens), sequence (P54132 whole entry, looked up): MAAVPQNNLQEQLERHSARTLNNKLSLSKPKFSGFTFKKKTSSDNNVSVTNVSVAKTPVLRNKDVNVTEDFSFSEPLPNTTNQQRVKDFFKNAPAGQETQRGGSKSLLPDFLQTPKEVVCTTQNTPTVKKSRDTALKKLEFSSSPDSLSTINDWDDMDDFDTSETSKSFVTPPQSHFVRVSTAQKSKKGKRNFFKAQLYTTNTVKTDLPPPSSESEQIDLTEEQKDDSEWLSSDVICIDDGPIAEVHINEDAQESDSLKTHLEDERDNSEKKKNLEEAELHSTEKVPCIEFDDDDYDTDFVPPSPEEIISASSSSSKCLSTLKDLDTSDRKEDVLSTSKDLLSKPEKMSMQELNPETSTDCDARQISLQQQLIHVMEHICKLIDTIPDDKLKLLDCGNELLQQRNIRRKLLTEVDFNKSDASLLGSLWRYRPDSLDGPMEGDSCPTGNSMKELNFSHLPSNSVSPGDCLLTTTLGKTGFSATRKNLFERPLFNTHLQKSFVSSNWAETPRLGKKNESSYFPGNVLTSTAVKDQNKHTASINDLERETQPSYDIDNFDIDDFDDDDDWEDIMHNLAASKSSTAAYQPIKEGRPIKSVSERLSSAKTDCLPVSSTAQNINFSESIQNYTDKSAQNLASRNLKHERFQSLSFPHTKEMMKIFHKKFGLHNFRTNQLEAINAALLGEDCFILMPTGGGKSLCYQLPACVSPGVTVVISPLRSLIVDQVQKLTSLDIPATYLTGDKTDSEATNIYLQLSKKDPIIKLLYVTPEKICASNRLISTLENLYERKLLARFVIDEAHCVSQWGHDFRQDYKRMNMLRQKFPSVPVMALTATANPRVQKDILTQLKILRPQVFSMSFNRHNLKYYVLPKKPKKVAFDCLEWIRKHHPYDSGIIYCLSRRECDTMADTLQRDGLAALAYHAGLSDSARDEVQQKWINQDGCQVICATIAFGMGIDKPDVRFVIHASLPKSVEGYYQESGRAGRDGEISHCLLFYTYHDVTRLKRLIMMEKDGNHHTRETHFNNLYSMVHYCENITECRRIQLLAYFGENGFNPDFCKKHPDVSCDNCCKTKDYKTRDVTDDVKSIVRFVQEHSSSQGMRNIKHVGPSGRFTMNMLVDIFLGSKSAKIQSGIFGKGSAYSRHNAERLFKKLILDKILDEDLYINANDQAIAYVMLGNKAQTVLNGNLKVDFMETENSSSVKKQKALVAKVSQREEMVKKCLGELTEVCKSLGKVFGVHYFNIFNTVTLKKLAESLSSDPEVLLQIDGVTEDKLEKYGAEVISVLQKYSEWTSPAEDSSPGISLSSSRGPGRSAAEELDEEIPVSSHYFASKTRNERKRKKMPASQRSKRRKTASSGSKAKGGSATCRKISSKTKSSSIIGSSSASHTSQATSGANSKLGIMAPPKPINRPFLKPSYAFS

SMILES | Potency | activity change, negative = inhibition
Nc1cc(NC(=O)Nc2nnc(-c3ccncc3)s2)ccc1Cl | 20.4 µM (active) | –
O=C(Nc1ccc2ccccc2c1)Nc1nnc(-c2ccc(Cl)cc2Cl)s1 | – | -10.8% (inactive)
O=C(Nc1nnc(-c2ccncc2)s1)NC12CC3CC(CC(C3)C1)C2 | – | 15.3% (inactive)
O=C(Nc1ccc(Cl)c([N+](=O)[O-])c1)Nc1nnc(-c2ccncc2)s1 | 1.82 µM (active) | –
O=C(Nc1ccc(-c2nc3ccccc3[nH]2)cc1)Nc1ccc2occc2c1 | – | -7.88% [at 114 µM] (inactive)
O=C(Nc1nnc(-c2ccncc2)s1)Nc1cc(C(F)(F)F)ccc1F | – | 8.53% (inactive)
O=C(Nc1ccc(Cl)c(Cl)c1)Nc1cccc(-c2ccncc2)n1 | – | -17.9% (inactive)
O=C(Nc1ccc(F)c(C(F)(F)F)c1)Nc1nnc(-c2ccncc2)o1 | – | -14.1% (inactive)
CC(C)(C)c1ccc(-c2nnc(NC(=O)Nc3ccc4ccccc4c3)s2)cc1 | – | -5.07% (inactive)
N#Cc1cccc(NC(=O)Nc2nnc(-c3ccncc3)s2)c1 | 2.29 µM (active) | –
COc1ccc(OC)c(-c2nnc(NC(=O)Nc3ccc4ccccc4c3)s2)c1 | – | -3.08% (inactive)
O=C(Nc1ccc(Cl)c(Cl)c1)Nc1ccnc(-c2ccncc2)n1 | – | -13.1% (inactive)
O=C(Cc1ccc2ccccc2c1)Nc1nnc(-c2ccncc2)s1 | 16.2 µM (active) | –
O=C(Nc1ccc(Cl)c([N+](=O)[O-])c1)Nc1nnc(-c2ccc(F)cc2)s1 | – | -13.3% (inactive)
O=C(Nc1ccc(F)c(C(F)(F)F)c1)Nc1nc(-c2ccncc2)cs1 | – | 1.56% (inactive)
c1ccc2[nH]c(Nc3nnc(-c4ccncc4)s3)nc2c1 | – | -3.35% (inactive)
Cc1cc(NC(=O)Nc2cccc(-c3ccncc3)n2)ccc1Br | – | -25.7% (inactive)
Cc1cc(NC(=O)Nc2nnc(C3CCCCC3)s2)ccc1Br | – | -11.7% (inactive)
N#Cc1cc(NC(=O)Nc2nnc(-c3ccncc3)s2)ccc1-c1ccc[nH]1 | 7.25 µM (active) | –
N#Cc1cc(NC(=O)Nc2nnc(-c3ccncc3)s2)ccc1-c1cn[nH]c1 | 1.02 µM (active) and 5.13 µM (active) | –

SMILES | Potency | activity change, negative = inhibition
O=C(Nc1ccc(Oc2ccccc2)cc1)Nc1nnc(-c2ccncc2)s1 | – | -13.1% (inactive)
O=C(Nc1nnc(-c2ccncc2)s1)Nc1ccc(Cl)cc1F | – | -12.5% (inactive)
O=C(Nc1ccc2ccccc2c1)Nc1nnc(-c2ccc(O)cc2)s1 | – | -2.32% (inactive)
O=C(Nc1ccc2ccccc2c1)Nc1nnc(-c2ccccc2F)s1 | – | -6.06% (inactive)
O=C(Nc1ccc2ccccc2c1)Nc1nnc(-c2ccc(F)cc2)s1 | – | -3.34% (inactive)
O=C(Nc1ccc2ccccc2c1)Nc1nnc(-c2ccccc2Cl)s1 | – | -0.762% (inactive)
Cc1cc(NC(=O)Nc2nnc(-c3ccncc3)s2)ccc1F | – | -25.5% (inactive)
O=C(Cc1nnc(-c2ccncc2)s1)Nc1ccc(F)c(C(F)(F)F)c1 | – | -15.3% (inactive)
O=C(Nc1ccc2ccccc2c1)Nc1nnc(C2CCCCC2)s1 | – | -8.14% (inactive)
O=C(Nc1nnc(-c2ccncc2)s1)Nc1ccc(Cl)c2ccccc12 | – | -9.83% (inactive)
O=C(Nc1cc(C(F)(F)F)cc(C(F)(F)F)c1)Nc1nnc(-c2ccncc2)s1 | – | -0.324% (inactive)
O=C(Nc1ccc2sccc2c1)Nc1nnc(-c2ccncc2)s1 | 7.25 µM (active) | –
CN1CCN(c2nnc(NC(=O)Nc3ccc(Cl)c(Cl)c3)s2)CC1 | – | 1.74% (inactive)
S=C(Nc1ccc(Cl)c(Cl)c1)Nc1nnc(-c2ccncc2)s1 | 2.64 µM (active) | –
Nc1ccc(NC(=O)Nc2nnc(-c3ccncc3)s2)cc1C(F)(F)F | – | -7.21% (inactive)
O=C(Nc1ccc(Cl)c(Cl)c1)Nc1nnc(NC2CCNCC2)s1 | – | 27.6% (inactive)
O=C(Nc1ccc2ccccc2c1)Nc1nnc(Br)s1 | – | 6.02% (inactive)
O=C(Nc1ccc2sccc2c1)Nc1nnc(-c2cccnc2)s1 | – | -29% (inactive)
O=C(Nc1ccc(F)c(C(F)(F)F)c1)Nc1nnc(C2CCCCC2)s1 | – | -2.56% (inactive)
O=C(Nc1ccc2ccccc2c1)Nc1nnc(-c2ccncc2)o1 | – | 6.97% (inactive)
